According to PubChem BioAssay (NCI):
This is part of a sample that, as a whole, favours compounds with a hit. Of some 83,000 tested, about 20% had one in any assay.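 A percent growth of 40 corresponds to 60% growth inhibition; 0 means no net growth; -100 means all cells died. Active threshold: below 10.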 A number with no mark means an inactive call. The source made the active and inactive calls.

Tests used:
Assay in all cases: NCI-60 one-dose screen, 48 h (100 = growth as untreated, 0 = no growth, -100 = all killed)
Settings in all cases: 10 µM unless noted
RPMI-8226 leukemia = tested on: RPMI-8226 leukemia
OVCAR-8 ovarian = tested on: OVCAR-8 ovarian
OVCAR-5 ovarian = tested on: OVCAR-5 ovarian
OVCAR-4 ovarian = tested on: OVCAR-4 ovarian
SK-OV-3 ovarian = tested on: SK-OV-3 ovarian
IGROV1 ovarian = tested on: IGROV1 ovarian
OVCAR-3 ovarian = tested on: OVCAR-3 ovarian
HS 578T breast = tested on: HS 578T breast
NCI/ADR-RES ovarian = tested on: NCI/ADR-RES ovarian
T-47D breast = tested on: T-47D breast

| SMILES | growth (RPMI-8226 leukemia) | growth (OVCAR-8 ovarian) | growth (OVCAR-5 ovarian) | growth (OVCAR-4 ovarian) | growth (SK-OV-3 ovarian) | growth (IGROV1 ovarian) | growth (OVCAR-3 ovarian) | growth (HS 578T breast) | growth (NCI/ADR-RES ovarian) | growth (T-47D breast) |
| --- | --- | --- | --- | --- | --- | --- | --- | --- | --- | --- |
| Cc1cc(C(C)(C)c2cc(C)c(O)c(CN(C)C)c2)cc(CN(C)C)c1O | 84.1% | 89.4% | 102% | 99.1% | 104% | 78.9% | 85.7% | 76.1% | 95.7% | 107% |
| COC1=CC(c2ccc[nH]2)=N/C1=C\c1[nH]c(C)c(C(=O)CCC(=O)Oc2ccc3c(c2)CCC2C3CC[C@]3(C)C(=O)CC[C@@H]23)c1C (stereo not given in full) | 68.3% | 80.8% | 55.6% | 67.7% | 85.5% | 79.5% | 89.1% | 69.8% | 82.3% | 79.2% |
| O=C1C[C@@H]2/C(=C(O)\C=C\c3ccccc3)C(=O)C=C[C@@H]2O1 | 32.5% | 8.54% (active) | 51.5% | 37.5% | 86.1% | -52.6% (active) | -46.2% (active) | -2.33% (active) | 7.67% (active) | 16.7% |
| COc1ccc(-c2cc(C(=O)Nc3nc4cc(C)c(C)cc4s3)nc3cc(-c4ccccc4)nn23)cc1OC | 88% | 110% | 111% | 106% | 105% | 122% | 138% | 111% | 102% | 103% |
| COc1cc(/C=C/C(=O)Nc2ccc3c(c2)/C(=C\c2cccn2C)C(=O)N3)cc(OC)c1OC | -17.8% (active) | 37% | 99.5% | 50.3% | 81.5% | 60.4% | 41.7% | 4.35% (active) | 84.2% | 15% |
| N#Cc1c(N2CCOCC2)nc2sc3cc(Cl)ccc3n2c1=N | 94.4% | 95.7% | 95.2% | 102% | 67.3% | 67.2% | 104% | 66.8% | 99% | 33.1% |
| C/C(=C\CCc1ccsc1)CC/C=C(\C)CCCN1CCN(CCO)CC1 | -18.9% (active) | 59.3% | 71.8% | 41.9% | 77.4% | 52.8% | 64.6% | 49.5% | 56.3% | 36.2% |
| CCOC(=O)/C(=C/c1ccccc1)C(=O)c1ccccc1 | 3.77% (active) | 65.3% | 97.3% | 81.8% | 92.6% | 65.8% | 63.5% | 88% | 65.3% | 73.6% |
| COc1ccc(-c2csc(NC(=O)c3cc(OC)c(OC)c(OC)c3)n2)cc1 | 92.7% | 97.2% | 103% | 96.8% | 101% | 100% | 105% | 96.4% | 115% | 94.8% |
| CSc1nc2c(c(=O)[nH]1)C(c1ccc(Cl)cc1)C1=C(N2)/C(=C/c2ccc(Cl)cc2)CNC1 (stereo not given) | -13.4% (active) | 31.6% | 105% | 33.1% | 87.4% | 26.1% | 4.17% (active) | 68.7% | 74.5% | 54.3% |
| O=C1Nc2ccc(F)cc2/C1=C/c1nc(-c2ccc(F)cc2)n2ccccc12 | 117% | 97.7% | 94.7% | 96.3% | 108% | 97.8% | 112% | 100% | 112% | 96.6% |
| O=C(Nc1ccc(Oc2ccc(NC(=O)Nc3ccc([N+](=O)[O-])cc3)cc2)cc1)Nc1ccc([N+](=O)[O-])cc1 | -53.5% (active) | 10.1% | 6.63% (active) | 34.5% | 12.8% | -13.2% (active) | 8.26% (active) | 23.3% | 8.82% (active) | 1.54% (active) |
| COc1ccc(C2=NN(C(=O)c3cc(OC)c(OC)c(OC)c3)C(c3ccc(C#N)cc3)C2)cc1OC (stereo not given) | 60.8% | 32.8% | 58.8% | 62.1% | 19.8% | 13.4% | -47.8% (active) | -18.3% (active) | 2.92% (active) | 37.1% |
